High-throughput results (PubChem)
Only a selection was taken, and hits are over-represented in it overall.
TDP1 inh = blocks human tyrosyl-DNA phosphodiesterase 1 | recombinant TDP1, AlphaScreen DNA substrate cleavage | Potency, µM (titrated, usually from 130 µM), usual class: inhibitors | 350,000 compounds, 0.28% hits | AID 485290; note: nearly all actives have a fitted effect of over 40% in size
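AlphaScreen read-out: signal falls as enzyme removes the 3' tyrosine-FITC from a 5'-biotinylated DNA oligo (15 nM, 5 min, RT). Enzyme was E. coli-made recombinant Tdp1 at 1 nM, exposed to compound for 15 min beforehand; beads 10 ug/ml, 10 min.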
KDM4E inh = JMJD2E (human) inhibition. B2RXH2. JMJD2E catalytic domain, FDH-coupled NADH fluorescence (FDH is formaldehyde dehydrogenase). Potency, µM (series often up to 57.1 µM), hits mostly inhibitors. 230,000 compounds, 1.6% hits. AID 2147; active = well fitted inhibition curve with a large enough effect, not every such curve was filed as active; inconclusive = small, poorly fitted or top-dose-only effect, or another doubt; inactive = no such curve, though single readings can be large or run the other way; note: nearly all actives have a fitted effect of over 50% in size
APEX1 inh = APE1 (human) endonuclease inhibition | P27695 | recombinant APE1, TAMRA/BHQ-2 abasic DNA cleavage fluorescence | Potency, µM (highest dose often 65.8 µM), most hits filed as inhibitors | 350,000 compounds, 0.35% hits | AID 2517; note: nearly all actives have a fitted effect of over 55% in size
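Incision of a quenched TAMRA/BHQ-2 THF abasic-site duplex (50 nM) by 0.75 nM APE1, after 15 min compound preincubation, measured as fluorescence increase over three 60 s reads. Values normalized to buffer, DMSO and NSC13755 control wells.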
BLM helicase inh = Bloom syndrome helicase (human) inhibition. P54132. recombinant BLM DNA unwinding, fluorescence dequenching. Potency, µM (top dose mostly 56.1 µM), actives largely listed as inhibitors. 350,000 compounds, 0.2% hits. AID 2528; note: nearly all actives have a fitted effect of over 35% in size
KAT2A inh = blocks human GCN5L2 histone acetyltransferase; Q92830; GCN5L2 HAT assay, ThioGlo1 CoA-SH fluorescence; Potency, µM (top dose mostly 58.9 µM), hits mostly inhibitors; 390,000 compounds, 0.21% hits
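Preincubate 20nM GCN5L2 with compound 15 min, RT → add 50uM ThioGlo1 + 75uM H3(1-25) + 70uM acetyl-CoA → read fluorescence 0 and 20 min. Primary qHTS; fluorescent artifacts likely.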
RECQ1 inh-1 = inhibitors of human RECQ1 DNA helicase. RECQ1 DNA unwinding, red fluorescence kinetic read. AID 2549. Potency, µM (doses to about 57.3 µM), most hits filed as inhibitors. 240,000 compounds, 0.54% hits; note: nearly all actives have a fitted effect of over 30% in size
Target sequence (P46063 whole entry, looked up): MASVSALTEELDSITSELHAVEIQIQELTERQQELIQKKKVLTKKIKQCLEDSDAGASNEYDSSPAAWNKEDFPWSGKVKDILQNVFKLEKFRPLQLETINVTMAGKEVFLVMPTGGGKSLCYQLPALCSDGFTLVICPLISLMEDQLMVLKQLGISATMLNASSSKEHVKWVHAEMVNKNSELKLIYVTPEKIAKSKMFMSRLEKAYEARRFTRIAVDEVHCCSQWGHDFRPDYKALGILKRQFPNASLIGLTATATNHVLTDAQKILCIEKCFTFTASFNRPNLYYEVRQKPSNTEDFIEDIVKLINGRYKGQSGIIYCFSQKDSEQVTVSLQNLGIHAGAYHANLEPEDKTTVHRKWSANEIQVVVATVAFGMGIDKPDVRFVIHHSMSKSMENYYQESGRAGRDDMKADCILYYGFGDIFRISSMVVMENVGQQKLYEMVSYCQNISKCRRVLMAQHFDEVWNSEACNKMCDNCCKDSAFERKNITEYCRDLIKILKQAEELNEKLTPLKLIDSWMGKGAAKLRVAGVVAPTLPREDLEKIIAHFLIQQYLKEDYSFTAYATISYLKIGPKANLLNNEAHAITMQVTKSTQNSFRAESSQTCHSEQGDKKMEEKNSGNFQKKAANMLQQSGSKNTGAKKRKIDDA
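RECQ1T1 50 nM; forked duplex (20 bp + 30-nt ss tails) 200 nM, ATP 2 mM final; pH 8.0, 2 mM MgCl2, 2.5 ug/ml poly(dI-dC); 15 min compound preincubation; discontinuous kinetic read over 2 h at RT.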
RECQ1 conf = confirmation of human RECQ1 helicase inhibitors; shares compounds with RECQ1 inh-1; RECQ1 helicase DNA unwinding, fluorescence; Potency, µM (top dose mostly 229 µM), actives largely listed as inhibitors; 610 compounds, 28% hits; note: nearly all actives have a fitted effect of over 45% in size
RECQ1 ADP FP = displaces ADP in a fluorescence polarization counter-screen for RECQ1 hits | shares compounds with RECQ1 inh-1 | ADP fluorescence polarization displacement counterscreen | Potency, µM (titrated, usually from 228 µM), most hits filed as inhibitors | 530 compounds, 27% hits; note: nearly all actives have a fitted effect of over 45% in size
RECQ1 inh-2 = confirmation of human RECQ1 helicase inhibitors | shares compounds with RECQ1 inh-1 | recombinant RECQ1 DNA unwinding, red fluorescence | Potency, µM (series often up to 119 µM), actives largely listed as inhibitors | 1,100 compounds, 15% hits | AID 504841; note: nearly all actives have a fitted effect of over 50% in size
A number is an active result; [ ] = remark or other dose. Unless noted, calls come from the whole dose curve; as a rule, active = well fitted curve in the direction sought with a large enough effect; inconclusive = small, poorly fitted or top-dose-only effect, or another doubt; inactive = no such curve, though single readings can be large; an effect the other way counts as inactive or inconclusive.

CC1CC1C(=O)Nc1nc(-c2cccs2)c(-c2cccs2)s1 (stereo unspecified) was read as TDP1 inh inactive, KDM4E inh inconclusive, APEX1 inh inactive, BLM helicase inh inconclusive, KAT2A inh inactive, RECQ1 inh-1 32µM and RECQ1 inh-2 inconclusive.
`Cc1cccc(/N=C/c2sc3ccccc3c2O)n1` gave TDP1 inh inactive, KDM4E inh inconclusive, APEX1 inh inactive, BLM helicase inh inactive, KAT2A inh inactive and RECQ1 inh-1 inactive.
Screening C[C@@H](c1ccccc1)N1C(=O)[C@H]2[C@H]3[C@H](O)[C@H](O)C/C(=N/NC(=O)OCc4ccccc4)[C@@H]3CC[C@@H]2C1=O returned TDP1 inh inactive[21 µM], APEX1 inh inactive[12.4 µM], BLM helicase inh inactive[12.4 µM] and RECQ1 inh-1 inactive[11.5 µM].
O=C(NCc1ccco1)[C@@H]1CSC2c3ccccc3C(=O)N21 (stereo partly specified) was read as TDP1 inh inactive, KDM4E inh inactive, APEX1 inh inactive, BLM helicase inh inactive, KAT2A inh inactive, RECQ1 inh-1 inconclusive and RECQ1 inh-2 inconclusive.
Screening O=C(O)c1ccc(CSc2nnc(-c3ccc([S+](=O)([O-])N4CCCC4)cc3)n2-c2ccccc2)cc1 returned APEX1 inh inactive.
C=CCNC(=O)N1CCc2nc(COc3ccccc3)c3c(c2C1)CO[C@@H](C)C3 was read as TDP1 inh inactive[12.3 µM], KDM4E inh inactive[11.4 µM], APEX1 inh inactive[12.4 µM], BLM helicase inh inactive[12.4 µM] and RECQ1 inh-1 inactive[11.5 µM].
`CN(Cc1ccc(F)cc1)S(=O)(=O)c1nnc(NC(=O)c2ccc(F)cc2)s1` gave TDP1 inh inactive, BLM helicase inh inactive and KAT2A inh inactive.
`O=C(COC(=O)Cc1ccccc1F)Nc1cccc(S(=O)(=O)NC2=NCCCCC2)c1` gave TDP1 inh inactive, KDM4E inh inactive, APEX1 inh inactive, BLM helicase inh inactive, KAT2A inh inactive, RECQ1 inh-1 1µM, RECQ1 conf inactive, RECQ1 ADP FP inactive and RECQ1 inh-2 inactive.
For Cc1cc(C(=O)NCc2ccco2)c2ccccc2n1 the results were TDP1 inh inactive, KDM4E inh inactive, APEX1 inh inactive, BLM helicase inh inactive, KAT2A inh inconclusive and RECQ1 inh-1 inactive.
Screening COc1ccccc1Oc1nc2c(c(=O)n(Cc3ccccc3F)c(=O)n2C)n1C returned TDP1 inh inactive, KDM4E inh inactive, APEX1 inh inconclusive, BLM helicase inh inconclusive, KAT2A inh inconclusive, RECQ1 inh-1 inconclusive and RECQ1 inh-2 inactive.
`Cc1ccc(OCC(=O)N/N=C/C=C/c2ccco2)cc1` gave TDP1 inh inactive, KDM4E inh inactive, APEX1 inh inactive, BLM helicase inh inactive, KAT2A inh inactive, RECQ1 inh-1 8.9µM, RECQ1 conf inconclusive and RECQ1 ADP FP inconclusive.
Screening O=C(CCS(=O)(=O)c1ccc(Br)cc1)Nc1ccc(Br)cc1F returned KDM4E inh inactive, APEX1 inh inactive, BLM helicase inh inactive, KAT2A inh inactive, RECQ1 inh-1 35µM and RECQ1 inh-2 inconclusive.
Screening Cc1ccc(-n2nc(C)c3c2OC(N)=C(C#N)C3c2ccoc2)cc1 (stereo unspecified) returned TDP1 inh inactive, KDM4E inh 10µM, APEX1 inh inconclusive, BLM helicase inh inactive, KAT2A inh inactive, RECQ1 inh-1 inconclusive and RECQ1 inh-2 inactive.
For CC(C)(C)n1ncc2c(=O)n(Cc3ccc(F)c(C(F)(F)F)c3)cnc21 the results were APEX1 inh inactive.
For Cc1cc(C=O)c(C)n1-c1cc(C(=O)O)cc(C(=O)O)c1 the results were TDP1 inh inactive, KDM4E inh inconclusive, APEX1 inh inactive, BLM helicase inh inactive, KAT2A inh inactive and RECQ1 inh-1 inactive.
Screening CC1CCCC(C(=O)O)N1C(=O)CCSSCCC(=O)N1C(C)CCCC1C(=O)O (stereo unspecified) returned TDP1 inh inactive, KDM4E inh inactive, APEX1 inh inactive, BLM helicase inh inactive, KAT2A inh inactive, RECQ1 inh-1 inactive, RECQ1 conf inactive and RECQ1 ADP FP inactive.
COc1cccc(CN2CCN(C(=O)c3ccc(-c4ccccc4)cc3)CC2)c1 was read as TDP1 inh inactive, KDM4E inh inconclusive, APEX1 inh inactive, BLM helicase inh inactive, KAT2A inh inactive, RECQ1 inh-1 25µM and RECQ1 inh-2 inactive.
Screening COc1ccc(CC(=O)n2[nH]c(=O)c3ccccc3c2=O)cc1OC returned TDP1 inh inactive, KDM4E inh inactive, APEX1 inh inactive, BLM helicase inh inactive, KAT2A inh inactive and RECQ1 inh-1 inactive.
Screening O=S(=O)(c1ccc(-c2nnc(SCc3nnc(-c4ccccc4)o3)o2)cc1)N1CCCC1 returned TDP1 inh inactive, KDM4E inh inactive, APEX1 inh inactive, BLM helicase inh inactive, KAT2A inh inactive, RECQ1 inh-1 inactive, RECQ1 conf inactive and RECQ1 ADP FP inactive.
For O=C(COC(=O)CCC(=O)c1ccc(Cl)cc1)NCc1ccco1 the results were KDM4E inh inactive, APEX1 inh inconclusive, BLM helicase inh inactive, KAT2A inh inactive, RECQ1 inh-1 inconclusive and RECQ1 inh-2 inconclusive.
For N/C(=N\NC(=O)c1ccccc1Cl)c1cc2ccccc2oc1=O the results were TDP1 inh inactive, KDM4E inh inactive, APEX1 inh inactive, BLM helicase inh inactive, KAT2A inh inactive, RECQ1 inh-1 28µM and RECQ1 inh-2 inactive.
Cc1cc(Br)ccc1NC(=O)CSc1c2c(nc3ccccc13)CCC2 was read as TDP1 inh inactive, BLM helicase inh inactive and KAT2A inh inactive.
`CCC(/C=C1\Sc2ccc(OC)cc2N1CCO)=C\c1sc2ccc(OC)cc2[n+]1CCO` gave TDP1 inh inactive, KDM4E inh inactive, APEX1 inh inconclusive, BLM helicase inh inconclusive, KAT2A inh inconclusive, RECQ1 inh-1 13µM and RECQ1 inh-2 45µM.
O=C(O)CCSc1nnc(COc2ccc([N+](=O)[O-])cc2)n1-c1ccccc1 was read as TDP1 inh inactive, KDM4E inh inactive, APEX1 inh inactive, BLM helicase inh inactive, KAT2A inh inactive, RECQ1 inh-1 inactive, RECQ1 conf inactive and RECQ1 ADP FP inactive.
